PubChem BioAssay (NCATS)
Records with an inconclusive call do not appear. Calls of active or inactive are those of the source. Calls follow the shape of the dose curve; as a rule, active = well fitted cell-killing curve with a large enough effect; inconclusive = small, poorly fitted or top-dose-only effect; inactive = no such curve, though single readings can be large or run the other way.

assay: qHTS of pediatric cancer cell lines to identify multiple opportunities for drug repurposing: Primary screen for A673 cells (AID 1347092); conditions: A673 Ewing sarcoma viability, CellTiter-Glo ATP luminescence, 48 h; series mostly up to 46 µM; activity change, negative = cytotoxic: at the top concentration; also: nearly all actives have a fitted effect of over 45% in size
From the text: Drug repurposing or repositioning has been offered as a strategy for drug development in oncology programs. This approach has special potential for childhood cancers and other rare or orphan diseases, where the expected return on new drug development has been a disincentive to pharmaceuticals. […] In this project we exploit the poly-pharmacology of drugs to discover new indications via phenotypic screening of a panel of 19 well-characterized cell lines derived from solid tumors seen in children and adolescents. The goal is to identify approved drugs with previously unrecognized anticancer properties that has the potential to reveal new mechanisms and biological processes involved in carcinogenesis or drug resistance. We employed a titration-based paradigm (quantitative high-throughput screening or qHTS), where all compounds were tested at multiple concentrations for their effect on cell viability. Concentration-response curves (CRCs) were derived directly from the primary screen, and both potency and efficacy values were used to identify compounds with robust bioactivity profiles. We screened the NIH Chemical Genomics Center (NCGC) Pharmaceutical Collection (NPC) and Mechanism Interrogation Plate (MIPE) small molecule collections of approved and investigational compounds against these cell lines; and measured metabolically active cells after 48 hours of compound treatment as a proxy for cell viability. […] Assay Submitter: Nathalia J. Martinez, National Center for Advancing Translational Sciences, National Institutes of Health, Rockville, MD, USA; email: natalia.martinez@nih.gov. Shen, M et al. Quantitative high-throughput phenotypic screening of pediatric cancer cell lines identifies multiple opportunities for drug repurposing. Oncotarget 2017 Dec 19;9(4):4758-4772. PMID 29435139.
The cells were obtained from University of North Carolina (UNC), Pediatric Preclinical Testing Program (PPT), and Coriell Institute (CI). qHTS cell viability assay: Cells were assayed in growth media at a density of 500-1,000 cells/well. Five microliters of cells were dispensed into 1,536-well, white, solid-bottom, TC-treated plates (Greiner Bio One) using a multidrop dispenser and incubated at 37 degrees C, 5% CO2, under a humidified atmosphere for 5 hours. Twenty-three nanoliters of compounds and controls (neutral control DMSO or positive control bortezomib at final concentration of 2.3 uM) were subsequently transferred by Kalypsys pintool. For primary screens, the MIPE collection was tested at 11-point dilutions (final concentrations range from 0.78 nM to 46 µM) and the NPC collection at 8-point dilutions (final concentrations range from 0.59 nM to 46 µM). Compounds tested in follow-up screens were assayed at 11-point dilutions. Cells were incubated for 48 hours, followed by addition of 3 uL of CellTiter-Glo (Promega). After a 15min incubation at room temperature, samples were analyzed for luminescence intensity using a ViewLux High-throughput CCD imager equipped with clear filters.
% is scaled to controls: 0 for no effect and ±100 for the full control effect; potency is read from the fitted curve at half-maximal effect.

For NCCNCCNCCN, which “activity change, negative = cytotoxic” value is on record?
Its value is -4.18% (inactive).

For CC(=O)Nc1ccc(/C=N/NC(N)=S)cc1, which “activity change, negative = cytotoxic” value is on record?
The value was 150% (inactive).

With C[C@@H]1CCN(C(=O)[C@H](CCCN=C(N)N)NS(=O)(=O)c2cccc3c2NC[C@H](C)C3)[C@@H](C(=O)O)C1 as the molecule, how does the “activity change, negative = cytotoxic” value read?
The value was 3.83% (inactive).

For N[C@@H](CSCCCO)C(=O)O, which “activity change, negative = cytotoxic” value is on record?
The value was -1.1% [at 16.1 µM] (inactive).

For NS(=O)(=O)c1cc2c(cc1C(F)(F)F)NC(Cc1ccccc1)NS2(=O)=O (stereo not given), which “activity change, negative = cytotoxic” value is on record?
Its value is 13.2% (inactive).

With O=c1[nH]c(=O)c2[nH]c(=O)[nH]c2[nH]1 as the molecule, how does the activity change, negative = cytotoxic read?
Its activity change, negative = cytotoxic is -14.8% [at 9.22 µM] (inactive).

For Nc1cc(=O)[nH]c(N)n1, which “activity change, negative = cytotoxic” value is on record?
Its value is 1.65% (inactive).

Which “activity change, negative = cytotoxic” value does the source give for Oc1cccc(O)c1 here?
Its value is -0.658% (inactive).

Which “activity change, negative = cytotoxic” value does the source give for NCC(=O)CCC(=O)O here?
Its value is 1.18% (inactive).

With CCCCCCCCCCCCCCCCCCOCC(O)CO (stereo not given) as the molecule, how does the “activity change, negative = cytotoxic” value read?
The value was 4.24% (inactive).

Which “activity change, negative = cytotoxic” value does the source give for CCCCCCCCCCCCOS(=O)(=O)O here?
The value was 12.6% (inactive).

For CC(O)COc1ccccc1 (stereo not given), which “activity change, negative = cytotoxic” value is on record?
Its value is 13.6% (inactive).

Which “activity change, negative = cytotoxic” value does the source give for CNC(=O)Oc1ccc2c(c1)[C@]1(C)CCN(C)[C@@H]1N2C here?
Its value is -0.28% (inactive).

Which “activity change, negative = cytotoxic” value does the source give for CCN(CC)C(=O)Nc1ccc(OCC(O)CNC(C)(C)C)c(C(C)=O)c1 (stereo not given) here?
Its value is 5.09% (inactive).

With CN(C)CCOC(C)(c1ccccc1)c1ccccn1 (stereo not given) as the molecule, how does the “activity change, negative = cytotoxic” value read?
The value was -3.43% (inactive).

For CCN(CC)CCOC(=O)C1(C2CCCCC2)CCCCC1, which “activity change, negative = cytotoxic” value is on record?
Its value is -17.8% (inactive).

Which “activity change, negative = cytotoxic” value does the source give for O=C1NC(=O)[C@@]2(CCOc3ccc(F)cc32)N1 here?
The value was -11.4% (inactive).

For c1ccc2c(CC3=NCCN3)cccc2c1, which “activity change, negative = cytotoxic” value is on record?
The value was -14.2% (inactive).

Which “activity change, negative = cytotoxic” value does the source give for Cc1c(Cl)cccc1Nc1ccccc1C(=O)O here?
The value was -7.86% (inactive).

Which Potency does the source give for CC[N+](CC)(CC)CCOc1ccc(/C=C/c2ccccc2)cc1 here?
The Potency was 2.66 µM (active).

With CCOc1nc2cccc(C(=O)O)c2n1Cc1ccc(-c2ccccc2-c2nn[nH]n2)cc1 as the molecule, how does the “activity change, negative = cytotoxic” value read?
The value was 1.23% (inactive).

For CC1=C(CC(=O)O)c2cc(F)ccc2/C1=C\c1ccc(S(C)(=O)=O)cc1, which “activity change, negative = cytotoxic” value is on record?
The value was -21.5% (inactive).

For COc1ccc2cc1Oc1ccc(cc1)C[C@H]1c3c(cc4c(c3Oc3cc5c(cc3OC)CCN(C)[C@@H]5C2)OCO4)CCN1C, which Potency is on record?
Its Potency is 13.3 µM (active).

With COc1ccc2c(c1)C(=O)N(CCc1ccc(S(=O)(=O)NC(=O)NC3CCCCC3)cc1)C(=O)C2(C)C as the molecule, how does the “activity change, negative = cytotoxic” value read?
Its value is -4.79% (inactive).

Which “activity change, negative = cytotoxic” value does the source give for C[C@H](NC(CCc1ccccc1)C(=O)O)C(=O)N1CCC[C@H]1C(=O)O (stereo not given in full) here?
Its value is 7.02% (inactive).

Which “activity change, negative = cytotoxic” value does the source give for Cc1cc2nc3c(=O)[nH]c(=O)nc-3n(C[C@H](O)[C@H](O)[C@H](O)CO)c2cc1C here?
Its value is 2.21% [at 16.1 µM] (inactive).

With C[C@@H]1CC[C@@]2(OC1)O[C@H]1C[C@H]3[C@@H]4CC[C@H]5C[C@@H](O)CC[C@]5(C)[C@H]4CC(=O)[C@]3(C)[C@H]1[C@@H]2C as the molecule, how does the activity change, negative = cytotoxic read?
The activity change, negative = cytotoxic was 9.64% [at 4.84 µM] (inactive).

For CC(=O)NC(Cc1ccccc1)C(=O)O (stereo not given), which “activity change, negative = cytotoxic” value is on record?
The value was -24.1% (inactive).

With C=Cc1c(C)c2cc3[nH]c(cc4nc(cc5nc(cc1[nH]2)C(C)=C5CCC(=O)O)C(CCC(=O)O)=C4C)c(C)c3C=C as the molecule, how does the “activity change, negative = cytotoxic” value read?
Its value is -2.16% (inactive).

For O=C(O)[C@@H]1CSCN1, which “activity change, negative = cytotoxic” value is on record?
Its value is -15.4% (inactive).

With CC1(C)[C@@H]2CC[C@@]1(C)C(=O)C2 as the molecule, how does the “activity change, negative = cytotoxic” value read?
The value was 11.9% (inactive).

Which “activity change, negative = cytotoxic” value does the source give for Cn1cc[nH]c1=S here?
The value was 2.57% (inactive).

With O=C1O[C@H](CO)[C@@H](O)[C@H](O)[C@H]1O as the molecule, how does the “activity change, negative = cytotoxic” value read?
Its value is 8.88% (inactive).

Which “activity change, negative = cytotoxic” value does the source give for O=Cc1ccccc1C=O here?
The value was -4.27% (inactive).

Which “activity change, negative = cytotoxic” value does the source give for CC1CC(OC(=O)C(O)c2ccccc2)CC(C)(C)N1C (stereo not given) here?
Its value is 14% (inactive).

For C[C@]12C[C@H](O)[C@H]3[C@@H](CCC4=CC(=O)CC[C@@]43C)[C@@H]1CC[C@@H]2C(=O)CO, which “activity change, negative = cytotoxic” value is on record?
Its value is 12.1% (inactive).

With O=c1cc(CO)occ1O as the molecule, how does the “activity change, negative = cytotoxic” value read?
The value was -6.41% (inactive).

For Cn1c(=O)c2c(ncn2CC2OCCO2)n(C)c1=O, which “activity change, negative = cytotoxic” value is on record?
Its value is 6.12% (inactive).

With OCC(CO)N[C@H]1C[C@](O)(CO)[C@@H](O)[C@H](O)[C@H]1O as the molecule, how does the “activity change, negative = cytotoxic” value read?
Its value is 3.79% (inactive).

For OCC(O)CN1CCN(c2ccccc2)CC1 (stereo not given), which “activity change, negative = cytotoxic” value is on record?
The value was -14.6% (inactive).
